Test results reported in PubChem BioAssay AID1159580 (chemical genetic matrix, 2015).
“And” between values parts separate entries of the source, which are not always exact repeats. Equal values may be shown once. The campaign covered roughly 5,500 compounds. About 2,000 (36%) were called active. Inconclusive results (about 18%) are left out. Rule as the data show it: active = normalized growth mostly below about 0.91 (no sharp cut-off); inconclusive = no clear call, values can overlap the other calls; inactive = mostly above about 0.92. This is one part of the list.

Assay: chemical genetic growth profiling, strain panel (AID 1159580);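 also: tested at 20 µM; growth read once vehicle control cultures reached saturation at 30 °C; 1 = growth at the plate median or of vehicle wells; lower values mean less growth of the strain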
Conditions: S. cerevisiae deletion strains, growth OD

Measured: normalized growth

O=C(O)COc1cc(Cl)c(Cl)cc1Cl
inactive: locus YAL013W, strain DEP1, stronger effect = lower value 1 | locus YAL021C, strain ccr4, stronger effect = lower value 0.984 | locus YAL026C, strain drs2, stronger effect = lower value 1 | locus YAL030W, strain snc1, stronger effect = lower value 1.01 | locus YBL061C, strain skt5, stronger effect = lower value 1 | locus YBR009C, strain hhf1, stronger effect = lower value 1 | locus YBR021W, strain FUR4, stronger effect = lower value 1.01 | locus YBR023C, strain chs3, stronger effect = lower value 1 | locus YBR171W, strain sec66, stronger effect = lower value 0.998 | locus YBR229C, strain ROT2, stronger effect = lower value 1.01 | locus YBR231C, strain swc5, stronger effect = lower value 1 | locus YBR279W, strain paf1, stronger effect = lower value 1 | locus YCL011C, strain gbp2, stronger effect = lower value 1 | locus YCL016C, strain dcc1, stronger effect = lower value 0.988 | locus YCL029C, strain bik1, stronger effect = lower value 1.02 | locus YCL061C, strain MRC1, stronger effect = lower value 1 | locus YCL069W, strain vba3, stronger effect = lower value 0.993 | locus YCR088W, strain abp1, stronger effect = lower value 1 | locus YDL005C, strain med2, stronger effect = lower value 0.995 | locus YDL035C, strain GPR1, stronger effect = lower value 1.02 | locus YDL040C, strain nat1, stronger effect = lower value 0.994 | locus YDL074C, strain BRE1, stronger effect = lower value 1.01 | locus YDL101C, strain DUN1, stronger effect = lower value 0.982 | locus YDL134C, strain PPH21, stronger effect = lower value 1.01 | locus YDL185W, strain tfp1, stronger effect = lower value 1.03 | locus YDL192W, strain arf1, stronger effect = lower value 1.02 | locus YDR001C, strain nth1, stronger effect = lower value 1.01 | locus YDR069C, strain doa4, stronger effect = lower value 0.994 | locus YDR101C, strain arx1, stronger effect = lower value 1.02 | locus YDR137W, strain rgp1, stronger effect = lower value 1.05 | locus YDR150W, strain NUM1, stronger effect = lower value 1 | locus YDR159W, strain sac3, stronger effect = lower value 0.999 | locus YDR162C, strain NBP2, stronger effect = lower value 1 | locus YDR195W, strain ref2 0.952 | locus YDR297W, strain sur2, stronger effect = lower value 1 | locus YDR318W, strain mcm21, stronger effect = lower value 1.02 | locus YDR334W, strain swr1, stronger effect = lower value 0.998 | locus YDR335W, strain msn5, stronger effect = lower value 0.994 | locus YDR388W, stronger effect = lower value 1.02 | locus YDR392W, strain spt3, stronger effect = lower value 1.01 | locus YDR502C, strain sam2, stronger effect = lower value 1.01 | locus YEL003W, strain gim4, stronger effect = lower value 1.02 | locus YEL037C, strain rad23, stronger effect = lower value 1.01 | locus YEL061C, strain CIN8 (second series), stronger effect = lower value 0.999 | locus YEL061C, strain CIN8, stronger effect = lower value 1 | locus YER015W, strain faa2, stronger effect = lower value 1 | locus YER016W, strain bim1, stronger effect = lower value 1 | locus YER110C, stronger effect = lower value 1.02 | locus YER111C, strain swi4, stronger effect = lower value 0.993 | locus YER155C, strain BEM2 (second series), stronger effect = lower value 0.989 | locus YER155C, strain BEM2, stronger effect = lower value 1.01 | locus YER167W, strain BCK2, stronger effect = lower value 1.02 | locus YFR010W, strain ubp6, stronger effect = lower value 1 | locus YGL078C, strain dbp3, stronger effect = lower value 1.02 | locus YGL086W, strain mad1, stronger effect = lower value 1.01 | locus YGL167C, strain pmr1, stronger effect = lower value 1 | locus YGL173C, strain kem1, stronger effect = lower value 0.994 | locus YGL227W, strain vid30, stronger effect = lower value 1 | locus YGL240W, strain doc1, stronger effect = lower value 0.999 | locus YGL248W, strain PDE1, stronger effect = lower value 1.02 | locus YGL253W, strain hxk2, stronger effect = lower value 0.995 | locus YGR078C, strain PAC10, stronger effect = lower value 1.02 | locus YGR135W, strain pre9, stronger effect = lower value 1.03 | locus YGR229C, strain SMI1, stronger effect = lower value 1.02 | locus YGR252W, strain gcn5, stronger effect = lower value 1.04 | locus YHR013C, strain ard1, stronger effect = lower value 0.997 | locus YHR027C, strain rpn1, stronger effect = lower value 0.998 | locus YHR030C, strain SLT2, stronger effect = lower value 1.01 | locus YHR079C, strain IRE1 (second series), stronger effect = lower value 1.02 | locus YHR079C, strain IRE1, stronger effect = lower value 1.02 | locus YHR094C, strain hxt1, stronger effect = lower value 1.02 | locus YHR129C, strain ARP1, stronger effect = lower value 1.01 | locus YHR142W, strain chs7, stronger effect = lower value 1 | locus YHR200W, strain rpn10, stronger effect = lower value 1.01 | locus YIL066C, strain RNR3, stronger effect = lower value 1.03 | locus YIL073C, strain SPO22, stronger effect = lower value 1.09 | locus YIL125W, strain kgd1, stronger effect = lower value 1.02 | locus YIR030C, strain dcg1, stronger effect = lower value 1.02 | locus YJL092W, strain hpr5, stronger effect = lower value 0.999 | locus YJL095W, strain BCK1 (second series), stronger effect = lower value 0.994 | locus YJL095W, strain BCK1, stronger effect = lower value 1.02 and 1.03 | locus YJL115W, strain asf1, stronger effect = lower value 0.991 | locus YJL129C, strain trk1, stronger effect = lower value 0.998 | locus YJL134W, strain LCB3, stronger effect = lower value 1.01 | locus YJL154C, strain vps35, stronger effect = lower value 0.998 | locus YJL164C, strain tpk1, stronger effect = lower value 1.01 | locus YJL166W, strain qcr8, stronger effect = lower value 1.01 | locus YJL168C, strain set2, stronger effect = lower value 1.02 | locus YJL187C, strain SWE1 (second series), stronger effect = lower value 1.01 | locus YJL187C, strain SWE1, stronger effect = lower value 1 | locus YJR043C, strain POL32, stronger effect = lower value 1.01 | locus YJR066W, strain TOR1, stronger effect = lower value 0.94
